{"source": "the supplement of paper PMC12819154", "about": "“High-throughput peptide-centric local stability assay extends protein–ligand identification to membrane proteins, tissues and bacteria” (Nature Structural & Molecular Biology, 2025);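 further: lysate desalted by size exclusion to strip endogenous ATP, peptide intensities built from DIA-NN precursor signals, and peptides missing any value discarded before comparison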", "data": [{"compound": "Nc1ncnc2c1ncn2[C@@H]1O[C@H](COP(=O)(O)OP(=O)(O)OP(=O)(O)O)[C@@H](O)[C@H]1O [adenosine 5'-triphosphate]", "test": "log2 fold change of tryptic peptide abundance, ligand vs vehicle (limited proteolysis) (log2 ratio); higher = more trypsin-susceptible (destabilized)", "conditions": "ligand concentration: 5 mM; sample: E. coli desalted lysate; replicate design: treated before aliquoting", "experimental": "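HT-PELSA: desalted E. coli K-12 BW25113 lysate (with 12 mM MgCl2) incubated with 5 mM ATP (pH 7) or water for 30 min at 25 C, then a 4 min trypsin pulse at 22 C. Peptides were quantified by DIA-MS (4 replicates). Value is the peptide log2 fold change (treated/control); negative = stabilized. Scale: negative = ligand-stabilized region.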", "values": [{"target": "UniProt P77544 (peptide sequence: QIQAWLR, peptide start residue: 104)", "log2 fold change": 0.878}, {"target": "UniProt P46850 (peptide sequence: KDAEVIDEIPMAYK, peptide start residue: 368)", "log2 fold change": -0.573}, {"target": "UniProt P00509 (peptide sequence: VWVSNPSWPNHK, peptide start residue: 123)", "log2 fold change": -1.24}, {"target": "UniProt P28903 (peptide sequence: DGCKVPFK, peptide start residue: 9)", "log2 fold change": -0.869}, {"target": "UniProt Q47147 (peptide sequence: QANRGEVALENTHPFTR, peptide start residue: 80)", "log2 fold change": 0.755}, {"target": "UniProt P0AA41 (peptide sequence: LLAQQFEQHQIQKR, peptide start residue: 72)", "log2 fold change": -1.05}, {"target": "UniProt P75728 (peptide sequence: LVIGADGANSQVR, peptide start residue: 160)", "log2 fold change": 0.798}, {"target": "UniProt P24203 (peptide sequence: ILLTKTDVAGEAEKLHER, peptide start residue: 155)", "log2 fold change": 1.26}, {"target": "UniProt P76085 (peptide sequence: QLGGDASGCSLR, peptide start residue: 198)", "log2 fold change": -1.23}, {"target": "UniProt P0A698 (peptide sequence: SSLAFDTLYAEGQRR, peptide start residue: 38)", "log2 fold change": 2.9}, {"target": "UniProt P0A9U1 (peptide sequence: LIASGTPDDLK, peptide start residue: 537)", "log2 fold change": -0.834}, {"target": "UniProt P00805 (peptide sequence: SVFDTLATAAK, peptide start residue: 274)", "log2 fold change": 0.366}, {"target": "UniProt P77608 (peptide sequence: AAEQGEAIAPLR, peptide start residue: 16)", "log2 fold change": 0.736}, {"target": "UniProt P37626 (peptide sequence: TVETSDER, peptide start residue: 297)", "log2 fold change": 0.336}, {"target": "UniProt P51024 (peptide sequence: QLIEMNR, peptide start residue: 75)", "log2 fold change": -0.359}, {"target": "UniProt P0A9L8 (peptide sequence: FAAQAVMGSAK, peptide start residue: 203)", "log2 fold change": -0.702}, {"target": "UniProt P39161 (peptide sequence: QILAALIK, peptide start residue: 203)", "log2 fold change": 0.746}, {"target": "UniProt P06989 (peptide sequence: KSADPETSYTAK, peptide start residue: 126)", "log2 fold change": -0.912}, {"target": "UniProt Q46861 (peptide sequence: EALPGWSGVDSTRLDTPGK, peptide start residue: 229)", "log2 fold change": 0.959}, {"target": "UniProt P0AG14 (peptide sequence: VNNLSEQYK, peptide start residue: 44)", "log2 fold change": -0.765}, {"target": "UniProt P46837 (peptide sequence: AEDEAINVFAR, peptide start residue: 303)", "log2 fold change": 0.79}, {"target": "UniProt P21499 (peptide sequence: DGQLVFTR, peptide start residue: 65)", "log2 fold change": -0.675}, {"target": "UniProt P77279 (peptide sequence: NIAELSGGEK, peptide start residue: 134)", "log2 fold change": -0.683}, {"target": "UniProt Q46915 (peptide sequence: AMNSEAVVR, peptide start residue: 181)", "log2 fold change": -0.607}, {"target": "UniProt P33594 (peptide sequence: VLQNAVLPAFPVRR, peptide start residue: 249)", "log2 fold change": 0.401}, {"target": "UniProt P09373 (peptide sequence: ALIPFGGIK, peptide start residue: 109)", "log2 fold change": -0.384}, {"target": "UniProt P0A9U6 (peptide sequence: VSPAISTLQK, peptide start residue: 45)", "log2 fold change": 0.654}, {"target": "UniProt P33593 (peptide sequence: VLALVGGSGSGK, peptide start residue: 31)", "log2 fold change": -0.833}, {"target": "UniProt P28861 (peptide sequence: ETAAGSLTGR, peptide start residue: 175)", "log2 fold change": -1.31}, {"target": "UniProt P75824 (peptide sequence: AGVCGCCK, peptide start residue: 275)", "log2 fold change": 0.616}, {"target": "UniProt P37326 (peptide sequence: YNPAPDLADAMK, peptide start residue: 179)", "log2 fold change": -0.342}, {"target": "UniProt P06959 (peptide sequence: VDFSKFGEIEEVELGR, peptide start residue: 392)", "log2 fold change": 0.812}, {"target": "UniProt P23830 (peptide sequence: EALGVLHFK, peptide start residue: 132)", "log2 fold change": -0.891}, {"target": "UniProt P42630 (peptide sequence: ITAWKGQEELLSK, peptide start residue: 129)", "log2 fold change": 0.565}, {"target": "UniProt P32173 (peptide sequence: DAPVVWVHDGERDHPTIALVNR, peptide start residue: 119)", "log2 fold change": -0.372}, {"target": "UniProt P27129 (peptide sequence: DVEPMQEK, peptide start residue: 157)", "log2 fold change": -0.645}, {"target": "UniProt P0A800 (peptide sequence: IGNRFDLVLVAAR, peptide start residue: 13)", "log2 fold change": -0.922}, {"target": "UniProt P00887 (peptide sequence: YPVTPGVATHVTDSRR, peptide start residue: 25)", "log2 fold change": -0.488}, {"target": "UniProt P05719 (peptide sequence: FDTTDLVFVPK, peptide start residue: 54)", "log2 fold change": -0.655}, {"target": "UniProt P26365 (peptide sequence: SATGASVWVLSNR, peptide start residue: 277)", "log2 fold change": -0.606}]}]}
